Measured values as given in PubChem BioAssay AID1159580 (chemical genetic matrix, 2015).
The whole screen tested about 5,500 compounds, of which about 2,000 (36%) were called active. Inconclusive results (about 18%) are left out. Rule as the data show it: active = normalized growth mostly below about 0.91 (no sharp cut-off); inconclusive = no clear call, values can overlap the other calls; inactive = mostly above about 0.92. Some of the results follow.

Assay: chemical genetic growth profiling, strain panel (AID 1159580);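 also: tested at 20 µM; growth read once vehicle control cultures reached saturation at 30 °C; 1 = growth at the plate median or of vehicle wells; lower values mean less growth of the strain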
Details: growth OD

Measured: normalized growth

CCCCCCCCCCCCCCCCCCOCC(O)CO (stereo not drawn)
inactive: S. cerevisiae deletion strains, locus YJR043C, strain POL32, hits give low values 1.01 | S. cerevisiae deletion strains, locus YJR066W, strain TOR1, hits give low values 0.965 | S. cerevisiae deletion strains, locus YKL009W, strain mrt4, hits give low values 1.04 | S. cerevisiae deletion strains, locus YKL068W, hits give low values 1.01 | S. cerevisiae deletion strains, locus YKL085W, strain MDH1 (second series), hits give low values 0.986 | S. cerevisiae deletion strains, locus YKL085W, strain MDH1, hits give low values 0.986 | S. cerevisiae deletion strains, locus YKL160W, strain elf1, hits give low values 1.01 | S. cerevisiae deletion strains, locus YKR001C, strain vps1, hits give low values 1.04 | S. cerevisiae deletion strains, locus YKR026C, strain gcn3, hits give low values 1 | S. cerevisiae deletion strains, locus YKR091W, strain srl3, hits give low values 0.995 | S. cerevisiae deletion strains, locus YLL001W, strain dnm1, hits give low values 0.997 | S. cerevisiae deletion strains, locus YLL026W, hits give low values 0.983 | S. cerevisiae deletion strains, locus YLL041C, strain sdh2, hits give low values 0.997 | S. cerevisiae deletion strains, locus YLR027C, strain aat2, hits give low values 0.998 | S. cerevisiae deletion strains, locus YLR039C, strain RIC1, hits give low values 1.04 | S. cerevisiae deletion strains, locus YLR058C, strain SHM2, hits give low values 0.999 | S. cerevisiae deletion strains, locus YLR102C, strain apc9, hits give low values 1.01 | S. cerevisiae deletion strains, locus YLR113W, strain HOG1, hits give low values 0.995 | S. cerevisiae deletion strains, locus YLR221C, strain rsa3, hits give low values 1 | S. cerevisiae deletion strains, locus YLR258W, strain gsy2, hits give low values 0.975 | S. cerevisiae deletion strains, locus YLR262C, strain YPT6 (second series), hits give low values 1 | S. cerevisiae deletion strains, locus YLR262C, strain YPT6, hits give low values 1.01 | S. cerevisiae deletion strains, locus YLR268W, strain sec22, hits give low values 1.05 | S. cerevisiae deletion strains, locus YLR320W, strain mms22, hits give low values 0.979 | S. cerevisiae deletion strains, locus YLR330W, strain CHS5, hits give low values 1.02 | S. cerevisiae deletion strains, locus YLR342W, strain FKS1 (second series), hits give low values 1.04 | S. cerevisiae deletion strains, locus YLR342W, strain FKS1, hits give low values 0.987 | S. cerevisiae deletion strains, locus YLR357W, strain rsc2, hits give low values 0.932 | S. cerevisiae deletion strains, locus YLR370C, strain arc18, hits give low values 0.998 | S. cerevisiae deletion strains, locus YLR371W, strain rom2, hits give low values 1.02 | S. cerevisiae deletion strains, locus YLR384C, strain iki3, hits give low values 0.986 | S. cerevisiae deletion strains, locus YLR418C, strain cdc73, hits give low values 0.976 | S. cerevisiae deletion strains, locus YML016C, strain PPZ1, hits give low values 1.01 | S. cerevisiae deletion strains, locus YML032C, strain rad52, hits give low values 0.983 | S. cerevisiae deletion strains, locus YML120C, strain ndi1, hits give low values 1.01 | S. cerevisiae deletion strains, locus YML124C, strain tub3, hits give low values 1 | S. cerevisiae deletion strains, locus YMR058W, strain fet3, hits give low values 0.999 | S. cerevisiae deletion strains, locus YMR078C, strain ctf18, hits give low values 1 | S. cerevisiae deletion strains, locus YMR125W, strain sto1, hits give low values 0.955 | S. cerevisiae deletion strains, locus YMR129W, hits give low values 0.989 | S. cerevisiae deletion strains, locus YMR205C, strain PFK2, hits give low values 0.96 | S. cerevisiae deletion strains, locus YMR223W, strain ubp8, hits give low values 1.01 | S. cerevisiae deletion strains, locus YMR231W, strain pep5, hits give low values 0.993 | S. cerevisiae deletion strains, locus YMR263W, strain SAP30, hits give low values 1 | S. cerevisiae deletion strains, locus YMR307W, strain GAS1, hits give low values 1.01 | S. cerevisiae deletion strains, locus YNL067W, strain RPL9B, hits give low values 1.01 | S. cerevisiae deletion strains, locus YNL071W, strain lat1, hits give low values 1 | S. cerevisiae deletion strains, locus YNL128W, strain TEP1, hits give low values 1.02 | S. cerevisiae deletion strains, locus YNL183C, strain NPR1, hits give low values 0.974 | S. cerevisiae deletion strains, locus YNL209W, strain ssb2, hits give low values 0.999 | S. cerevisiae deletion strains, locus YNL233W, strain BNI4, hits give low values 1.01 | S. cerevisiae deletion strains, locus YNL248C, strain rpa49, hits give low values 1.01 | S. cerevisiae deletion strains, locus YNL250W, strain rad50, hits give low values 1 | S. cerevisiae deletion strains, locus YNL271C, strain bni1, hits give low values 1 | S. cerevisiae deletion strains, locus YNL298W, strain CLA4, hits give low values 1 | S. cerevisiae deletion strains, locus YNL307C, strain MCK1, hits give low values 1.01 | S. cerevisiae deletion strains, locus YNL322C, strain KRE1 (second series), hits give low values 0.998 | S. cerevisiae deletion strains, locus YNR049C, strain mso1, hits give low values 0.995 | S. cerevisiae deletion strains, locus YNR052C, strain pop2, hits give low values 0.999 | S. cerevisiae deletion strains, locus YOL012C, strain htz1 0.72 | S. cerevisiae deletion strains, locus YOL147C, strain pex11, hits give low values 1 | S. cerevisiae deletion strains, locus YOR001W, strain rrp6, hits give low values 0.996 | S. cerevisiae deletion strains, locus YOR061W, strain CKA2, hits give low values 1 | S. cerevisiae deletion strains, locus YOR069W, strain VPS5, hits give low values 1.01 | S. cerevisiae deletion strains, locus YOR070C, strain gyp1, hits give low values 0.997 | S. cerevisiae deletion strains, locus YOR080W, strain dia2, hits give low values 0.977 | S. cerevisiae deletion strains, locus YOR083W, strain WHI5, hits give low values 1.02 | S. cerevisiae deletion strains, locus YOR106W, strain vam3, hits give low values 1.01 | S. cerevisiae deletion strains, locus YOR136W, strain idh2, hits give low values 1.02 | S. cerevisiae deletion strains, locus YOR144C, strain elg1, hits give low values 1.01 | S. cerevisiae deletion strains, locus YOR184W, strain ser1, hits give low values 0.995 | S. cerevisiae deletion strains, locus YOR231W, strain MKK1, hits give low values 1 | S. cerevisiae deletion strains, locus YOR265W, strain rbl2, hits give low values 0.987 | S. cerevisiae deletion strains, locus YOR270C, strain vph1, hits give low values 1.03 | S. cerevisiae deletion strains, locus YOR290C, strain snf2, hits give low values 0.973 | S. cerevisiae deletion strains, locus YOR316C, strain cot1, hits give low values 0.997 | S. cerevisiae deletion strains, locus YPL051W, strain arl3, hits give low values 1.01 | S. cerevisiae deletion strains, locus YPL078C, strain atp4, hits give low values 1.01 | S. cerevisiae deletion strains, locus YPL106C, strain sse1, hits give low values 0.953 | S. cerevisiae deletion strains, locus YPL240C, strain hsp82, hits give low values 0.985 | S. cerevisiae deletion strains, locus YPL241C, strain CIN2, hits give low values 0.998 | S. cerevisiae deletion strains, locus YPL256C, strain CLN2, hits give low values 0.983 | S. cerevisiae deletion strains, locus YPR119W, strain clb2, hits give low values 1 | S. cerevisiae deletion strains, locus YPR141C, strain kar3, hits give low values 1 | S. cerevisiae deletion strains, locus YPR163C, strain tif3, hits give low values 1.02 | S. cerevisiae deletion strains, locus YPR167C, strain met16, hits give low values 1.02 | S. cerevisiae deletion strains, strain wtn01, hits give low values 1.04 | S. cerevisiae strains, strain wild type, hits give low values 0.995
